The source of these data is PubChem BioAssay (NCATS).

Records with an inconclusive call do not appear. Activity calls are given as the source filed them. Calls come from the whole dose curve; as a rule, active = well fitted curve in the direction sought with a large enough effect; inconclusive = small, poorly fitted or top-dose-only effect, or another doubt; inactive = no such curve, though single readings can be large; an effect the other way counts as inactive or inconclusive.

Assay [1] is described as follows: OV-KATE Cancer Cell Toxicity qHTS against the NCATS CANVASS Library (AID 1347345). In short, it runs like this: (§1)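 1000 cells/well seeded and rested 4 h at 37 °C before pin transfer of compounds in an 11-pnt series. Exposure 72 h at 37 °C/5% CO2; viability by CellTiter-Glo luminescence after 15 min at room temperature.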
Assay [2] is described as follows: OV-SAHO Cancer Cell Toxicity qHTS against the NCATS CANVASS Library (AID 1347348). Note: series mostly up to about 38 µM; nearly all actives have a fitted effect of over 55% in size. In short, it runs like this: as §1
The nature of assay [3]: SW1088 Cancer Cell Toxicity qHTS against the NCATS CANVASS Library (AID 1347350). Note: nearly all actives have a fitted effect of over 75% in size. Note: potency is the fitted concentration of half-maximal effect. In short, it runs like this: as §1
A short description of assay [4]: A2780 Cisplatin Sensitive Ovarian Cancer Cell Toxicity qHTS against the NCATS CANVASS Library (AID 1347353). Note: nearly all actives have a fitted effect of over 60% in size. Note: potency is the fitted concentration of half-maximal effect. An outline of the steps: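 A2780 cisplatin-sensitive cells (750 per well) were seeded, left 4 h at 37 °C, then pin-dosed in an 11-point series. After 72 h at 37 °C/5% CO2, viability was measured as ATPLite luminescence.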
For orientation: qHTS replaces the single test concentration by a dilution series.

Assay [5] can be described thus: HEK-293 Cancer Cell Toxicity qHTS against the NCATS CANVASS Library (AID 1347355). Note: series mostly up to about 46 µM; nearly all actives have a fitted effect of over 65% in size. In short, it runs like this:
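Cells were seeded at 1000 per well and allowed to settle 4 hours at 37 degrees C before pin transfer of compounds as an 11-point series. Viability was read by CellTiter-Glo luminescence after 72 hours' exposure.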

A short description of assay [6]: HPAF-II 12hr Apoptosis Induction qHTS against the NCATS CANVASS Library (AID 1347358). An outline of the steps:
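HPAF-II cells (500/well, DMEM + 10% FBS) were exposed to compounds for 12 hours at 37 degrees C. Caspase-3/7 activity was then read by Caspase-Glo 3/7 luminescence after 15 min at room temperature.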

Assay [7] is described as follows: HEK293 24hr Apoptosis Induction qHTS against the NCATS CANVASS Library (AID 1347359). An outline of the steps: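 HEK293 cells, 500 per well, exposed to an 11-point compound series for 24 hours at 37 degrees C. Caspase 3/7 activity read by Caspase-Glo luminescence (DEVD substrate) after 15 min at room temperature.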
Assay [8] deals with Luciferin 4-monooxygenase (Photinus pyralis) (UniProt P08659). Description: Firefly luciferase counterscreen qHTS: Assay Interference Panel against the NCATS CANVASS Library (AID 1347363). Note: series mostly up to about 57 µM. In short, it runs like this:
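Purified P. pyralis luciferase (0.04 ug/mL, 4x reagent) added to Tris-acetate buffer with 0.013 mM D-luciferin, 0.013 mM ATP and 13.3 mM Mg-acetate; compounds preincubated 15 min, then luminescence read after 5 min, RT.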
Background: The purpose of a counterscreen is to sort out artefacts and off-target activity.

The nature of assay [9]: KB-8-5-11 Cancer Cell Toxicity qHTS against the NCATS CANVASS Library (AID 1347364). Note: nearly all actives have a fitted effect of over 75% in size. An outline of the steps:
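KB-8-5-11 cells (500/well) in DMEM + 10% FBS were exposed to compounds in an 11-point qHTS series for 72 hr at 37C, 5% CO2. Viability was read by CellTiter-Glo luminescence.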

Assay [10] can be described thus: SDT Cancer Cell Toxicity qHTS against the NCATS CANVASS Library (AID 1347365). Note: nearly all actives have a fitted effect of over 60% in size. An outline of the steps: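 SDT canine glioma cells (500 cells/well) were exposed to compounds in an 11-point series for 72 hr at 37C, 5% CO2; viability was read as ATP content by CellTiterGlo luminescence.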
Assay [11] can be described thus: qHTS for ATAD5 Agonist screened against the NCATS CANVASS Library (AID 1347367).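 Note: luciferase reporter driven by ATAD5 which rises upon DNA damage.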 In short, it runs like this:
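HEK293T cells stably carrying an ATAD5-controlled luciferase reporter (2000 cells/well) attached for 5 hr, then received compounds in an 11-point series for 16hr at 37C. Luminescence was read after a 30 min room-temperature reagent step.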

Assay [12] is described as follows: G06 Cancer Cell Toxicity qHTS against the NCATS CANVASS Library (AID 1347368). Note: nearly all actives have a fitted effect of over 60% in size. An outline of the steps:
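G06 dog glioma cells seeded at 500 cells/well were exposed to compounds (11-point qHTS series) for 72 hr at 37C, 5% CO2; viability read as ATP content by CellTiterGlo luminescence.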

Assay [13] can be described thus: qHTS for Hypoxia signaling pathway (HIF-1) antagonists against the NCATS CANVASS Library (AID 1347374). Note: nearly all actives have a fitted effect of over 60% in size. Note: potency is the fitted concentration of half-maximal effect. In short, it runs like this: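 HRE-bla ME-180 cells (2,000/well, 0.5% dialyzed FBS) were pre-incubated 5 h, then given an 11-point compound series plus CoCl2 (60 uM solution as added) for 17 h at 37C. CCF4 β-lactamase read (ex 405, em 460/530 nm) after 2 h at RT.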

A short description of assay [14]: DH5-alpha competent E. coli microbial cell viability qHTS against the NCATS CANVASS Library (AID 1347377). As to conditions: outcome: dose series up to 46.1 µM unless noted. In short, it runs like this: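 DH5-alpha E. coli suspension (0.9 OD culture diluted to 0.2 OD) exposed to compounds in an 11-point series, overnight at 37C, 5% CO2. Viability read as ATP by BacTiter-Glo luminescence after 20 min at room temperature.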

Assay [15] in a line: Inflammasome Signaling qHTS Counterscreen: IL-1-beta AlphaLISA counterscreen against the NCATS CANVASS Library (AID 1347381).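 Note: cell-free check with purified IL-1β in medium and no THP-1 cells; series mostly up to about 57 µM.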 An outline of the steps: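 To flag interference with the AlphaLISA read-out, a known amount of purified IL-1-beta (4 pg) replaced cell supernatant. Detection used anti-IL-1-beta acceptor beads, biotinylated antibody and streptavidin donor beads at room temperature.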

Assay [16] can be described thus: qHTS for Activators of p53 Stress Response Pathway screened against the NCATS CANVASS Library (AID 1347388). In short, it runs like this:
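p53RE-bla HCT-116 cells (4000/well) were pre-incubated for 5 h, then treated with compound (11 points) for 16 h at 37C. After 2 h with CCF4, the 460/530 nm ratio gave reporter activation; CellTiter-Glo measured viability.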

Assay [17] is described as follows: qHTS for activators of Nrf2/ARE signaling pathway screened against the NCATS CANVASS Library (AID 1347391). Note: nearly all actives have a fitted effect of over 60% in size. Note: potency is the fitted concentration of half-maximal effect. In short, it runs like this: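 ARE-bla HepG2 beta-lactamase reporter cells, 2000 cells/well, were preincubated 5 h, then exposed to compounds (11-point series) for 16 h at 37C. CCF4 fluorescence (ex 405, em 460/530 nm) after 2 h at room temperature.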
Assay [18] in a line: qHTS for activators of dead-cell proteases activity screened against the NCATS CANVASS Library (AID 1347392).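 Note: luminescence from protease leaking out of membrane-damaged cells cleaving impermeant substrate; rising signal means more cytotoxicity.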 An outline of the steps:
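HepG2 cells, 2000/well, attached 18 h at 37C, then exposed to compounds (11-point qHTS) for 5 h. Dead-cell protease release read as luminescence from cell-impermeant AAF-aminoluciferin substrate after 15 min at room temperature.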

Assay [19] is described as follows: qHTS for inhibitors of ER calcium dysfunction: SERCaMP assay screened against the NCATS CANVASS Library (AID 1347393). Note: nearly all actives have a fitted effect of over 40% in size. Note: potency is the fitted concentration of half-maximal effect. An outline of the steps: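 SH-SY5Y GLuc-SERCaMP, 1000 cells/well, 4 h attach; cpd 16 h, 37C/5% CO2; thapsigargin (added as 6x 600 nM) 4 h; coelenterazine; luminescence. Reduced reporter release = ER Ca stabilization.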
Assay [20] can be described thus: qHTS for inhibitors of Wild type Zika virus screened against the NCATS CANVASS Library (AID 1347396).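 Note: ATP luminescence of surviving cells so rescue from viral cell killing; series mostly up to about 46 µM.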 An outline of the steps: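 Vero 766 (African green monkey) cells, 1000 per well, attached overnight, then compounds were added in an 11-point series before wild-type Zika virus infection. After 72 h at 37C, cell viability was read as CellTiter Glo luminescence.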

Luciferin 4-monooxygenase (Photinus pyralis), sequence (P08659 whole entry, looked up): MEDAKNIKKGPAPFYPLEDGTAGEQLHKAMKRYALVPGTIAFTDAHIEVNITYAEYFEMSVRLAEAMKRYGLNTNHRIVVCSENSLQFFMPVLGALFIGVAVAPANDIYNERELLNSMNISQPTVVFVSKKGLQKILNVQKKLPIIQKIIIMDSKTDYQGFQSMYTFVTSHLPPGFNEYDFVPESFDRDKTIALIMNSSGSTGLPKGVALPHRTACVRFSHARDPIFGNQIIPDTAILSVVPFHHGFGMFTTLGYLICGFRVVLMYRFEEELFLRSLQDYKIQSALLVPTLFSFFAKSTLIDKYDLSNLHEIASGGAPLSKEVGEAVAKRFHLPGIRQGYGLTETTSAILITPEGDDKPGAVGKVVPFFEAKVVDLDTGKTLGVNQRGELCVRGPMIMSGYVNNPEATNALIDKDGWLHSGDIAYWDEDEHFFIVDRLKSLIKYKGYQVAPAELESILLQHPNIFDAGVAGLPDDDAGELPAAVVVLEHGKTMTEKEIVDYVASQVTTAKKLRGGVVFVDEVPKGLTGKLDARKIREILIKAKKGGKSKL

In the case of `COC(=O)[C@]1([C@H]2CCC(=O)O2)CC(=O)c2c(O)cc(C)cc2O1`, the Potency entry in assay [1], in assay [2], in assay [3], in assay [4], in assay [5] and in [6] was “inactive” each time. The Potency result in assay [7], in assay [8], in [9], in [10], in assay [11] and in assay [12] was “inactive” in each case. For the same compound, the Potency entry in assay [13], in assay [16], in [17], in assay [18] and in [19] was “inactive” each time. Further, the result in assay [14], in assay [15] and in assay [20] was inactive.
`[C-]#[N+][C@@]12C(=O)[C@@H]3[C@@H](O[C@@]4(C(=O)N(C)c5cccc1c54)C3(C)C)C(=O)[C@@]2(C)C=C`: the Potency entry in [1], in [2], in assay [3], in assay [4], in [5] and in [6] was “inactive” each time. Further, the Potency entry in assay [7], in assay [9], in assay [10], in [12], in assay [16] and in [17] was “inactive” in each case. Also, the Potency in assay [13] is 2980 nM (active). In addition, the outcome in assay [14] was inactive.
For the compound `C=C1[C@@]2(C)CC3C4(C)CCC(O)C(C)(C)C4CCC3(C)[C@]1(C(=O)OC)C(=O)C(C)(O)C2=O` (some centres not stated), the Potency result in assay [1], in [2], in assay [3], in [4], in assay [5] and in assay [7] was “inactive” each time. In addition, the Potency result in [9], in assay [10], in assay [11], in assay [12], in [13] and in assay [16] was “inactive” in each case. In addition, the Potency entry in [17] and in assay [18] was “inactive” in each case. Moreover, the outcome in assay [14], in [15] and in assay [20] was inactive. The Potency in assay [19] was 8600 nM (active).
Turning to `C[C@H](c1cnc(N)[nH]1)c1ccc(O)c2[nH]cc(-c3cnc(-c4c[nH]c5ccccc45)c(=O)[nH]3)c12`, the Potency entry in assay [1], in [2], in assay [3], in [4], in assay [6] and in assay [7] was “inactive” throughout. For the same compound, the Potency entry in [8], in assay [9], in assay [17] and in assay [18] was “inactive” each time. The compound was classed as inactive in assay [20].
Take `Cc1cc(O)cc2c1C(=O)c1c(O)cc(O)cc1C2=O`: the Potency entry in assay [1], in [2], in assay [3], in assay [4], in assay [5] and in assay [6] was “inactive” in each case. Further, the Potency entry in [7], in assay [8], in [9], in assay [10], in [11] and in assay [12] was “inactive” in each case. For the same compound, the Potency entry in [13], in [16], in assay [17] and in [19] was “inactive” throughout. Besides, the compound was classed as inactive in [14], in assay [15] and in [20].
In the case of `O=C1OC(CCO)c2cccc(O)c21` (configuration not stated), the Potency entry in [1], in assay [2], in assay [3], in [4], in assay [5] and in [6] was “inactive” in each case. Also, the Potency result in assay [7], in assay [8], in [9], in assay [11], in assay [13] and in assay [16] was “inactive” each time. Moreover, the Potency result in [17], in [18] and in assay [19] was “inactive” in each case. Besides, the compound was called inactive in assay [14] and in [20].
With `COC(=O)c1cccc2oc(-c3cccc4oc(-c5c(C)cccc5O)nc34)nc12`, the Potency entry in assay [1], in assay [5], in assay [6], in assay [7], in assay [8] and in assay [11] was “inactive” throughout. The Potency result in [16] and in assay [18] was “inactive” in each case. Further, the Potency is 168 nM (active) in assay [3], 3320 nM (active) in assay [4], 941 nM (active) in assay [13] and 1860 nM (active) in assay [17]. Further, the compound was called inactive in assay [20].
